This is an account of results in PubChem BioAssay (Tox21).

SMILES strings stand for the structures. Unmarked numbers belong to inactive results. Results filed as inconclusive are left out. Active and inactive are the calls of the source. Unless noted, calls follow the shape of the full dose curve.

Assay [1] can be described thus: Nuclear factor erythroid 2-related factor 2/antioxidant responsive element (Nrf2/ARE) small molecule agonists: qHTS cell viability counter screen in human keratinocytes (AID 1919968; active = well fitted curve in the direction sought with a large enough effect in the repeat runs; an effect the other way counts as inactive or inconclusive; also: nearly all actives have a fitted effect of over 55% in size; also: potency is read from the fitted curve at half-maximal effect). The procedure, abridged:
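In human HaCaT keratinocytes stably expressing an ARE-driven luciferase, compound exposure lasted 23 h at 37 C under 5% CO2. Viable cells are quantified with a protease-based fluorogenic reagent (CellTiter-Fluor) read 1 h after addition.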

Assay [2] is described as follows: Nuclear factor erythroid 2-related factor 2/antioxidant responsive element (Nrf2/ARE) small molecule agonists: luciferase reporter gene qHTS assay in human keratinocytes (AID 1919969). Also: nearly all actives have a fitted effect of over 35% in size. Also: potency is read from the fitted curve at half-maximal effect. Background: Reporter assays use an easily measured gene product as a stand-in for the process of interest.
Assay [3] addresses Gonadotropin-releasing hormone receptor (Homo sapiens) (UniProt P30968). Nature of the assay: Human gonadotropin-releasing hormone receptor (GnRHR) small molecule agonists, calcium flux assay in GnRHR-HEK293 cells (AID 1920063). Also: nearly all actives have a fitted effect of over 35% in size. Put shortly: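 Intracellular calcium rise is the read-out: engineered human GnRHR HEK293 cells, dye-loaded, are exposed to DMSO-dissolved compounds and fluorescence at Ex/Em 480/540 is tracked for 3 min.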
On the technique in general: Calcium flux is commonly read through the fluorescence of an indicator in the cells.

Assay [4] has as its target KiSS-1 receptor (Homo sapiens) (UniProt Q969F8). Put plainly: Human kisspeptin (KISS1R) small molecule agonists, calcium flux assay in KISS1R-HEK293 cells (AID 1920064; active = well fitted curve in the direction sought with a large enough effect in the repeat runs; an effect the other way counts as inactive or inconclusive). Put shortly: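 Concentration-response testing used 15 concentrations in triplicate on human KISS1R-expressing HEK293 cells. Calcium-dependent fluorescence (Ex/Em 480/540) was followed kinetically for 3 min after compound transfer.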

A short description of assay [5]: G protein-coupled receptor (GPCR) small molecule agonists, calcium flux assay: HEK293 wild type cell line counter screen (AID 1920065). Put shortly: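 Fluorescence intensity signals activation. After overnight (18 h) culture and a 1 h calcium dye load at 37 C, compounds are added by pin tool and the plate read at 480/540 nm for 3 min in 1 s steps.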
Assay [6] in a line: p53 small molecule agonists, cell-based qHTS assay with human liver microsomes (AID 1963577).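 Also: p53 response element beta-lactamase reporter cells with liver microsomes plus NADPH.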 The procedure, abridged: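 HLM-supplemented p53RE-bla reporter assay: 16 h compound exposure at 37 C, microsomes and NADPH each 0.5 mg/mL final, read by fluorescence intensity.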
A short description of assay [7]: p53 small molecule agonists, cell-based qHTS assay with rat liver microsomes (AID 1963578). Put shortly: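 Quantitative HTS of the Tox21 10K library: p53RE-bla cells, rat liver microsomes plus NADPH at 0.5 mg/mL final each, 16 h at 37 C, beta-lactamase fluorescence detection.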
In general terms: In qHTS, concentration-response curves come from the screen itself.

A short description of assay [8]: p53 small molecule agonists, cell-based qHTS assay with human liver microsomes: qHTS cell viability counter screen (AID 1963579). Also: nearly all actives have a fitted effect of over 45% in size. Also: potency is read from the fitted curve at half-maximal effect. Put shortly:
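Viability of p53RE-bla cells is measured as CellTiter-Glo luminescence following a 16 h, 37 C incubation with compound, liver microsomes from human donors and NADPH.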

Assay [9] in a line: p53 small molecule agonists, cell-based qHTS assay with rat liver microsomes: qHTS cell viability counter screen (AID 1963580). Also: nearly all actives have a fitted effect of over 45% in size. The procedure, abridged: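 After the beta-lactamase ratio was read, CellTiter-Glo was added to the same wells and luminescence measured at 30 min; cells had been treated 16 h at 37 C with compounds, rat liver microsomes and NADPH (0.5 mg/mL final each).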

In assay [10] the target is 5-hydroxytryptamine receptor 2A (Homo sapiens) (UniProt P28223). Nature of the assay: 5-hydroxytryptamine receptor 2A (HTR2A) small molecule antagonists, cell-based qHTS assay (AID 1963586). Also: nearly all actives have a fitted effect of over 45% in size. The procedure, abridged: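 CHO cells stably expressing human HTR2A were plated for 18 h at 37 C, then loaded with calcium dye for 1 h. Compounds were preincubated 5 min at room temperature before DOI (4 nM solution) was added. Kinetic fluorescence was read for 3 min.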

For assay [11] the target is unchanged. Nature of the assay: 5-hydroxytryptamine receptor 2A (HTR2A) small molecule agonists, cell-based qHTS assay (AID 1963587). Also: nearly all actives have a fitted effect of over 30% in size. Put shortly:
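CHO cells stably expressing human HTR2A, plated 18 h, loaded with calcium dye 1 h at 37 C. Agonist mode: compounds added and intracellular calcium fluorescence recorded kinetically for 2 min at 1 sec intervals.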

The target in assay [12] is Muscarinic acetylcholine receptor M1 (Homo sapiens) (UniProt P11229). Nature of the assay: Cholinergic receptor muscarinic 1 (CHRM1) small molecule antagonists, cell-based qHTS assay (AID 1963588). Also: nearly all actives have a fitted effect of over 40% in size. The procedure, abridged:
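Compounds were tested at 15 concentrations in three independent runs. Dye-loaded CHRM1-CHO cells were exposed 5 min at room temperature before stimulation by acetylcholine added at 50nM. Intracellular calcium was read kinetically on FDSS for 3 min.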

Assay [13] has the same target. Put plainly: Cholinergic receptor muscarinic 1 (CHRM1) small molecule agonists, cell-based qHTS assay (AID 1963589). Also: nearly all actives have a fitted effect of over 35% in size. Put shortly:
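Fluorescent calcium dye reports M1 activation in stably transfected CHO cells. Compounds, 15 concentrations, added after 1 h dye loading at 37 C; kinetic reading at 1 sec intervals.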

For assay [14], the target named is Beta-2 adrenergic receptor (Homo sapiens) (UniProt P07550). Put plainly: Adrenergic beta2 receptor (ADRB2) small molecule antagonists, cell-based qHTS assay (AID 1963592). Also: series mostly up to about 92 µM; nearly all actives have a fitted effect of over 50% in size. The procedure, abridged: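 Assay format: CHO-ADRB2 cells, 18-20hr seeding at 37C/5% CO2, then compound plus 1nM isoproterenol agonist mix for 0.5hr RT. Homogeneous time-resolved fluorescence cAMP detection after 1hr, expressed as 665/615 nm ratio.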

Assay [15] addresses D(2) dopamine receptor (Homo sapiens) (UniProt P14416). Nature of the assay: Dopamine D2 receptor (DRD2) small molecule agonists, cell-based qHTS assay (AID 1963594). Also: nearly all actives have a fitted effect of over 35% in size. The procedure, abridged: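 HEK293 cells stably expressing human DRD2, pre-treated with PDE inhibitor Ro20-1724 (0.1 mM final) and compound 10 min at room temperature, then stimulated with NKH477 (200nM […]) for 30 min. cAMP read by HTRF (665/620 nm).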

The target is the same in assay [16]. Nature of the assay: Dopamine D2 receptor (DRD2) small molecule antagonists, cell-based qHTS assay (AID 1963595; active = well fitted inhibition curve with a large enough effect in the signal ratio in the repeat runs, with a control signal flat; the % refers to the signal ratio; also: potency is read from the fitted curve at half-maximal effect). The procedure, abridged:
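HEK293 cells stably expressing DRD2, preincubated with 0.1 mM Ro20-1724 and compounds 10 min, were stimulated with 200 nM NKH477 plus 12 nM quinpirole for 30 min at room temperature; cAMP measured by HTRF (665/620 nm).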

Assay [17] is described as follows: p53 small molecule agonists, cell-based qHTS assay: qHTS cell viability counter screen (AID 1963581). Also: nearly all actives have a fitted effect of over 45% in size. The procedure, abridged: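 Luminescence from CellTiter-Glo, reflecting ATP content, serves as the cytotoxicity measure; it is taken after the 2 h reporter substrate step in HCT-116 p53RE-bla cells dosed for 16 h at 37 C.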
Assay [18] can be described thus: p53 small molecule agonists, cell-based qHTS assay (AID 1963582; active = well fitted activation curve with a large enough effect in the signal ratio in the repeat runs, not every such curve was filed as active; the % refers to the signal ratio). Put shortly: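 After plating, p53RE-bla cells sat 5 h in the incubator; compounds or DMSO vehicle were pinned in; a 16 h incubation at 37 C followed; FRET substrate was added and, 2 h later at RT, fluorescence was measured.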
The nature of assay [19]: cAMP Responsive Elements (CRE) small molecule agonists, cell-based qHTS assay (AID 1963590). Put shortly: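 Compound exposure lasted 3 h at 37 C/5% CO2 in CRE-bla HEK 293T cells grown in assay medium with 10% dialyzed FBS and 25 mM HEPES. Reporter signal came from LiveBLAzer B/G FRET substrate, 2 h, room temperature.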
The nature of assay [20]: cAMP Responsive Elements (CRE) small molecule antagonists, cell-based qHTS assay (AID 1963591; active = well fitted inhibition curve with a large enough effect in the signal ratio in the repeat runs, not every such curve was filed as active; the % refers to the signal ratio). The procedure, abridged: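 Stimulation used NKH477 at a final 0.25 uM for 3 h in compound-treated CRE-bla HEK293T cells, seeded 18 h beforehand. Reporter activity was measured with LiveBLAzer B/G FRET substrate after 2 h at room temperature.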
% is scaled to controls: 0 for no effect and ±100 for the full control effect.

Gonadotropin-releasing hormone receptor (Homo sapiens), sequence (P30968 whole entry, looked up): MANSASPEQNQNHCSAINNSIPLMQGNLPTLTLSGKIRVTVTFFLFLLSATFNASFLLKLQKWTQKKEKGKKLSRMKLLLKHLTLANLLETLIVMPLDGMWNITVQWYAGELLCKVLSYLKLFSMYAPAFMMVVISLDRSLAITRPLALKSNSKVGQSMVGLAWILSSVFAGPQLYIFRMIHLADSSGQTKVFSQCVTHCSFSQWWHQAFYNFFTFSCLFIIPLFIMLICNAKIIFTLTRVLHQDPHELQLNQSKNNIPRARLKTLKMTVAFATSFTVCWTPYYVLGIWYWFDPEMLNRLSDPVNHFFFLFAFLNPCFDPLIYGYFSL
D(2) dopamine receptor (Homo sapiens), sequence (P14416 whole entry, looked up): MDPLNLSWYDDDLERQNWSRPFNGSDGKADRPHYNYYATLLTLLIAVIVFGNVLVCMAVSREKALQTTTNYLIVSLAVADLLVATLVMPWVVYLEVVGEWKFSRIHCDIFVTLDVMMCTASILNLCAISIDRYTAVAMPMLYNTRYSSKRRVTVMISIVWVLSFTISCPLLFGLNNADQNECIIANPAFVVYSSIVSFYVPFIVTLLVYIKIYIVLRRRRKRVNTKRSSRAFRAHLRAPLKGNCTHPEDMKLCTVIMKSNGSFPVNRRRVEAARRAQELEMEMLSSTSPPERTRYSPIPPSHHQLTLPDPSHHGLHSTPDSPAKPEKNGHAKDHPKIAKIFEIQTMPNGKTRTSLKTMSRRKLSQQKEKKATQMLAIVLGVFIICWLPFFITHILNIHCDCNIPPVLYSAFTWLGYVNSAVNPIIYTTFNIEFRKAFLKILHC
5-hydroxytryptamine receptor 2A (Homo sapiens), sequence (P28223 whole entry, looked up): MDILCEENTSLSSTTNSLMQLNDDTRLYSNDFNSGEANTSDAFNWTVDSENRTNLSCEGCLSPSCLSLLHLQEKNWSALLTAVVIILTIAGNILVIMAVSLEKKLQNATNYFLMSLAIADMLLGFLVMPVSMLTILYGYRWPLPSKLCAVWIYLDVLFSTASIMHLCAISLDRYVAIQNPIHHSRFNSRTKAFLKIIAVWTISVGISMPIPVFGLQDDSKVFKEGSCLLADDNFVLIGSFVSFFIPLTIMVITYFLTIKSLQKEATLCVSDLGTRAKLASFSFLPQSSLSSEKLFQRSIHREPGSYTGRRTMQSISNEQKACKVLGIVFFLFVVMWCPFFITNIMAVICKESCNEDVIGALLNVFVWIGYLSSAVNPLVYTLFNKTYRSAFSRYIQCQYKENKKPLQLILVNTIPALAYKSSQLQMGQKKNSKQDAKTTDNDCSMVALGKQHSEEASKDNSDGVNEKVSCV
Beta-2 adrenergic receptor (Homo sapiens), sequence (P07550 whole entry, looked up): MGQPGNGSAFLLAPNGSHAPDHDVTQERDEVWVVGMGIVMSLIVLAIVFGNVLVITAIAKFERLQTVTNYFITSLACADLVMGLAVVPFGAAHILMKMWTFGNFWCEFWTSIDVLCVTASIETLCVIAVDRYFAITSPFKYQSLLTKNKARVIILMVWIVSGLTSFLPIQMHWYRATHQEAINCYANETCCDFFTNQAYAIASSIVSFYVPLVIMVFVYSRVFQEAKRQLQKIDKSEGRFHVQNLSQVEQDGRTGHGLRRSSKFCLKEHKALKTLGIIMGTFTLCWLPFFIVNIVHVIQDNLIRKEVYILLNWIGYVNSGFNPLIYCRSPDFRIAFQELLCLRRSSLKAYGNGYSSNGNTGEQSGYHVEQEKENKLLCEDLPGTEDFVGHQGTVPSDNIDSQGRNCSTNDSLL
KiSS-1 receptor (Homo sapiens), sequence (Q969F8 whole entry, looked up): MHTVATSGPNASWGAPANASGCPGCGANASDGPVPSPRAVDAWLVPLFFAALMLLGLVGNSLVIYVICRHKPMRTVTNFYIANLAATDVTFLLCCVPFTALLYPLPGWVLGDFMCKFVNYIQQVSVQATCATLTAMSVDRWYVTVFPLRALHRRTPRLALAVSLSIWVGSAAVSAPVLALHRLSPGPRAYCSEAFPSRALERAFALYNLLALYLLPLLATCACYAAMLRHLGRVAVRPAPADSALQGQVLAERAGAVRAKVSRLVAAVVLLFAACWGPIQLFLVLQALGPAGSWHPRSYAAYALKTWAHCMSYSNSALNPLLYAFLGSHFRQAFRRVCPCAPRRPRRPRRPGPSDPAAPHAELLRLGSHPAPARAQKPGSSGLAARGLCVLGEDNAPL
Muscarinic acetylcholine receptor M1 (Homo sapiens), sequence (P11229 whole entry, looked up): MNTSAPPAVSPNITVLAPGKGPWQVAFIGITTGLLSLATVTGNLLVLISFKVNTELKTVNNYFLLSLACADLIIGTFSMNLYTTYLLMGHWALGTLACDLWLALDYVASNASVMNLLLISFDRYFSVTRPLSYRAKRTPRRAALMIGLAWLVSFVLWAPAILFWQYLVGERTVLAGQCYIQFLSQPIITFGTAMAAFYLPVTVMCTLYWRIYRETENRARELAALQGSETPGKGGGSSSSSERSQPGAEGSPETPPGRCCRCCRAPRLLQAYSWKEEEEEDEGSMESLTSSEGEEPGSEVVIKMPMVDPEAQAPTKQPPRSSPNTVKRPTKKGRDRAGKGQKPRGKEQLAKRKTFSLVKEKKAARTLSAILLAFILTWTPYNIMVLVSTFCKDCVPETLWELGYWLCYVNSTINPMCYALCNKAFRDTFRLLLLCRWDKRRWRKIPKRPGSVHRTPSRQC

Turning to `O=C(Nc1ccccc1)c1cc([N+](=O)[O-])ccc1Cl`, the Potency entry in assay [1], in assay [3], in assay [6], in assay [7], in [8] and in assay [9] was “inactive” throughout. Further, the Potency entry in assay [10], in assay [11], in assay [12], in assay [13], in assay [14] and in [15] was “inactive” each time. Further, the Potency result in assay [16] was “inactive”. Further, the Potency in [2] was 61.1 µM (active). In addition, the result in [4] and in [5] was inactive.

Consider `FC1(F)C(F)(F)C(F)(F)C2(F)C(F)(C1(F)F)C(F)(F)C(F)(F)C1(F)C(F)(F)C(F)(F)C(F)(F)C(F)(F)C12F` (configuration not stated), for which the Potency result in assay [1], in assay [2], in assay [3], in assay [6], in assay [7] and in assay [8] was “inactive” each time. Moreover, the Potency result in assay [17], in assay [18], in assay [10], in assay [11], in [12] and in assay [13] was “inactive” each time. The Potency entry in [19], in [20], in assay [14], in assay [15] and in assay [16] was “inactive” each time. In addition, the outcome in [4] and in assay [5] was inactive.

For `CC1=CC(O)CC(C)(C)C1` (configuration not stated), the Potency entry in [1], in assay [2], in assay [3], in assay [6], in assay [7] and in [8] was “inactive” each time. Besides, the Potency result in [17], in assay [18], in assay [10], in assay [11], in assay [12] and in assay [13] was “inactive” each time. Further, the Potency result in [19], in [14], in assay [15] and in [16] was “inactive” each time. In addition, the outcome in assay [4] and in assay [5] was inactive.

Regarding `Nc1ccc(C(=O)NCC(=O)O)cc1`, the Potency result in assay [1], in [2], in [3], in assay [6], in [7] and in assay [8] was “inactive” each time. Further, the Potency entry in assay [17], in assay [18], in [10], in [11], in assay [12] and in [13] was “inactive” in each case. In addition, the Potency result in assay [19], in assay [20], in assay [14], in assay [15] and in assay [16] was “inactive” each time. The result in assay [4] and in assay [5] was inactive.

Consider `Nc1ccc(C(=O)OCCCOC(=O)c2ccc(N)cc2)cc1`, for which the Potency result in assay [1], in [2], in [3], in [6], in [7] and in assay [8] was “inactive” in each case. Besides, the Potency result in assay [17], in [18], in assay [10], in assay [11], in assay [12] and in [13] was “inactive” each time. Further, the Potency result in [14], in assay [15] and in assay [16] was “inactive” in each case. Moreover, the outcome in assay [4] and in assay [5] was inactive.

In the case of `CCCCCCCCCCCCCCCCCCOS(=O)(=O)O`, the Potency in assay [1] is 68.6 µM (active). The Potency result in assay [2], in [3], in [6], in assay [7], in [8] and in [17] was “inactive” each time. Also, the Potency result in assay [18], in assay [10], in assay [12], in assay [13], in assay [19] and in assay [20] was “inactive” each time. Besides, the Potency entry in [14], in assay [15] and in assay [16] was “inactive” in each case. Besides, the result in assay [4] and in assay [5] was inactive.

Regarding `C[n+]1cc2c3c(ccc2c2ccc4cc5c(cc4c21)OCO5)OCO3`, the Potency is 1.64 µM (active) in assay [1], 1.46 µM (active) in assay [2], 9.73 µM (active) in assay [8] and 13 µM (active) in assay [16]. The activity change in assay [3] is 3.58% [at 11.8 µM, stronger effect = higher value]. Besides, the activation is 0.698% [at 15.8 µM] in assay [4]; 3.71% [at 11.8 µM] in assay [5]; -8.2% [at 13.5 µM] in assay [6]; -6.71% [at 13.6 µM] in assay [7]; -0.417% [at 13.5 µM] in assay [18]; 10.7% [at 15.9 µM] in [11]. Moreover, in assay [13], the activation is 0.0411% [at 15.8 µM]. In assay [17], the activity change, negative = cytotoxicity is -21.2% [at 13.5 µM]. The figures for the activity, negative = inhibition in assay [10] and in assay [12] were 8.48% [at 12.7 µM] and -0.831% [at 12.6 µM], respectively.
